DRD3 antagonist: D3 dopamine receptor (human) antagonism; 360,000 compounds, 2.5% hits; P35462; max response, negative = inhibition, %; D3R cells, DiscoveRx beta-arrestin luminescence, antagonist mode; hits give low values; AID 652054; in the data active = max response below about -50%
Target sequence (P35462 whole entry, looked up): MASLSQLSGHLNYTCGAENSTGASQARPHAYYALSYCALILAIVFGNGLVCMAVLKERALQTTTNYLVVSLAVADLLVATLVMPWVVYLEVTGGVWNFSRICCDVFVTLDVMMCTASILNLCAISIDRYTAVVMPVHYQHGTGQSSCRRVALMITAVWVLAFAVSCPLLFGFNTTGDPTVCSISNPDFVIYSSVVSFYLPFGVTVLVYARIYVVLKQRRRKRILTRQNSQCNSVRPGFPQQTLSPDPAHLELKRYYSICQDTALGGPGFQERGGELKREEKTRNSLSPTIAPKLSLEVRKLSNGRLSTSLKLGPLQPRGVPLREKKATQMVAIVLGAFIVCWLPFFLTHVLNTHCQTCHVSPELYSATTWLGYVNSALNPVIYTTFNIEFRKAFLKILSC
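Cells expressing the human receptor were seeded at 1500 cells/well, incubated overnight at 37 degrees C in 5% CO2, then exposed to library compounds with dopamine controls for 90 minutes at 37 degrees C before luminescent detection.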
D1 agonist: agonists of human D1 dopamine receptor; HEK293 T-REx D1 cells, calcium flux, agonist mode; activation, % at 2 µM; P21728; 360,000 compounds, 1% hits; in the data active = activation above about 30%
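Inducible HEK293 T-REx D1 cells, force-coupled to calcium signalling, were plated at 4000 cells/well with tetracycline and held overnight at 30 C. After no-wash calcium dye loading, compound-evoked calcium rise over 180 s flagged agonists.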
D1 antagonist: human D1 dopamine receptor antagonism; P21728; HEK293 TREx D1 cells, calcium flux, dopamine EC80; hits give low values; activity change, negative = inhibition, % at 10 µM; 360,000 compounds, 3.2% hits; in the data active = activity change below about -30%
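Tetracycline-induced HEK293 T-REx cells with force-coupled D1 receptor were loaded with a no-wash calcium dye. Compound was added after a 10 s baseline and read kinetically for 180 s; EC80 dopamine was then added and calcium flux followed another 180 s.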
D3 ag: agonists of human D3 dopamine receptor; AID 652048; P35462; D3R DiscoveRx beta-arrestin cells, luminescence, 90 min; max activation, %; 410,000 compounds, 0.58% hits; in the data active = max activation above about 30%
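Agonist mode: compounds and dopamine controls were applied to plated cells for 90 min at 37 degrees C after an overnight attachment at 1500 cells/well. Luminescent read-out followed 30 - 60 minutes at room temperature with DiscoveRx detection reagent.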
D1 potentiator: potentiators of human D1 dopamine receptor; P21728; HEK293 TREx D1 cells, calcium flux, dopamine EC20 potentiation; potentiation, % at 10 µM; 360,000 compounds, 0.036% hits; AID 504651; in the data active = potentiation above about 30%
Hits are given with their value; 0 = inactive; - = not tested or not shown. Hits are enriched below; roughly 6% of the tested compounds scored in any of these assays.

SMILES	DRD3 antagonist	D1 agonist	D1 antagonist	D3 ag	D1 potentiator
O=C1CSC(c2ccccc2F)N1CCN1CCCCC1 (centres undefined)	-86	0	0	0	0
O=C(NCC1CCN(S(=O)(=O)c2ccccc2)CC1)Nc1ccc(F)cc1F	0	0	-57.7	0	0
O=C1CCCC2=C1C(c1ccc(O)c(Br)c1)C1=C(CCCC1=O)N2c1ccccc1	0	0	-37	0	0
Cc1ccc(C(=O)Sc2cccccc2=O)cc1	-94.1	0	0	0	0
CCCNS(=O)(=O)c1ccc(NC(=O)Cc2cccs2)cc1	0	0	-33	0	0
Cc1cc(C(C)(C)C)ccc1OCCN1CCCC1	-64.3	0	0	0	0
O=C(O)CCN(CCC(=O)O)S(=O)(=O)c1ccccc1	0	0	0	0	0
CCn1c(C(=O)N2CCC(C(=O)NCCCOC)CC2)cc2sccc21	-	0	0	0	0
O=C(CNC(=O)c1ccccc1)OC(Cc1ccccc1)C(=O)Nc1cc(C(F)(F)F)ccc1Cl (centres undefined)	-	0	0	-	0
O=C(O)c1cc(Cl)ccc1-c1ccc(/C=C/c2cc(C(F)(F)F)[nH]c(=O)n2)o1	0	96.7	0	0	0
COc1ccc(Br)cc1S(=O)(=O)NCc1ccccc1	0	0	0	0	0
CCOC(=O)c1ccc(N2CCN(c3cc(Cl)ccc3C)CC2)c(NC(=O)Nc2cccc(OC)c2)c1	-	0	0	0	0
O=C1C(Nc2ccc(O)cc2)=C/C(=N/S(=O)(=O)c2cccs2)c2ccccc21	-85	0	0	0	0
CCc1nn(CC(=O)NC(C)c2ccccc2)c(=O)c2cc3sccc3n12 (centres undefined)	-	0	0	0	0

Bioassay records deposited in PubChem by National Center for Advancing Translational Sciences (NCATS).
